Results as given in PubChem BioAssay (NCATS).
Several values for one entry are separate records, joined by “and”; a condition that tells them apart may be missing. Equal entries are not always repeated. Records with an inconclusive call do not appear. Activity calls are given as the source filed them. Calls follow the shape of the dose curve; as a rule, active = well fitted inhibition curve with a large enough effect; inconclusive = small, poorly fitted or top-dose-only effect; inactive = no such curve, though single readings can be large or run the other way.

Experiment: Primary qHTS for inhibitors of nuclear receptor binding SET domain protein 2 (NSD2) in an RCH-ACV wild type WT cells (2C) (AID 1645877); also: nearly all actives have a fitted effect of over 70% in size
Conditions: RCH-ACV (leukaemia line) NSD2 WT (2C) viability, CellTiter-Glo, 72 h; series mostly up to 44.9 µM; activity change, negative = cell killing: at the top concentration
Description: Assay Provider: Jonathan D. Licht, MD
University of Florida College of Medicine, Gainesville, FL
Mutations in epigenetic regulators are common in relapsed pediatric acute lymphoblastic leukemia (ALL). Here, we uncovered the mechanism underlying the relapse of ALL driven by an activating mutation of the NSD2 histone methyltransferase (p.E1099K). […] Correction of this mutation restored glucocorticoid sensitivity. The transcriptional response to glucocorticoids was blocked in NSD2 mutant cells due to depressed glucocorticoid receptor (GR) levels and the failure of glucocorticoids to autoactivate GR expression. […] Pre-treatment of NSD2 p.E1099K cell lines and PDX samples with PRC2 inhibitors reversed glucocorticoid resistance in vitro and in vivo.
High-throughput drug screening of isogenic RCH-ACV cell lines was performed at the National Center for Advancing Translational Science (NCATS), National Institutes of Health as previously described (1). Briefly, isogenic RCH-ACV NSD2 p.E1099K mutant (9B) and WT cells (2C) were plated at 500 cells/well in a 1536-well plate with a 72-hour incubation with compounds prior to addition of CellTiter-Glo to assess cell viability. NCATS libraries screened include: NPC, MIPE 5.0, Kinase and NPACT. To determine compound activity in the qHTS assay, the concentration-response data for each sample was plotted and modeled by a four-parameter logistic fit yielding IC50 and efficacy (maximal response) values. The area under the curve (AUC) of the dose-response curve ensures both efficacy (magnitude of cell killing) and potency (concentration that elicits cell killing) are accounted for in the analysis of activity.
1. Tobie D Lee, Olivia W Lee, Kyle R Brimacombe, Lu Chen, Rajarshi Guha, Sabrina Lusvarghi, Bethilehem G Tebase, Carleen Klumpp-Thomas, Robert W Robey, Suresh V Ambudkar, Min Shen, Michael M Gottesman, Matthew D Hall. A High-Throughput Screen of a Library of Therapeutics Identifies Cytotoxic Substrates of P-glycoprotein. Mol Pharmacol. 2019, Nov;96(5):629-640.
% is scaled to controls: 0 for no effect and ±100 for the full control effect; potency is read from the fitted curve at half-maximal effect.

SMILES | Potency | activity change, negative = cell killing | outcome
C=C1C(=O)OC2/C=C(\COO)CC/C=C(\COC(C)=O)CC(OC(=O)C(C)CC)C12 (stereo not given) | 3.55 µM (active) |  | 
COc1ccc(CN(C(=O)[C@@H](N)Cc2c(C)cc(C(N)=O)cc2C)[C@@H](C)c2ncc(-c3ccccc3)[nH]2)cc1C(=O)O |  | -20.5% (inactive) | 
CCOP(=O)(OCC)Oc1ccc2c(C)cc(=O)oc2c1 |  | -26.3% (inactive) | 
COc1cc(O)c2c(c1)CCC[C@@H](O)[C@H](O)C(=O)/C=C\C[C@H](C)OC2=O | 4.5 µM (active) |  | 
Cc1cccc(NC(=O)N[C@H]2CN(C)c3ccccc3C(c3ccccc3)=N2)c1 | 14.5 µM (active) |  | 
Cc1c(N2C(=O)[C@@H]3[C@H](O)CCN3C2=O)ccc(C#N)c1Cl |  | 1.19% (inactive) | 
COc1cc2c(cc1F)C(c1ccccc1Cl)=Nc1c(n[nH]c1C)N2 | 1.03 µM (active) |  | 
CC1=C[C@H]2O[C@@H]3[C@H](O)[C@@H](O)[C@](C)([C@@]2(CO)C[C@@H]1O)[C@]31CO1 | 0.515 µM (active) |  | 
C/C=C(\C)C(=O)OC1C2C3(C)CCC(OC4CC(OC)C(OC5OC(C)C(O)C(OC)C5O)C(C)O4)CC3CCC23OC32CCC(C(C)=O)C2(C)C1OC(=O)/C(C)=C/C (stereo not given) |  | -23.1% [at 9.23 µM] (inactive) | 
CN(CC[C@H](N)CC(=O)N[C@H]1C=C[C@@H](n2ccc(N)nc2=O)O[C@@H]1C(=O)O)C(=N)N |  | 0.799% [at 9.23 µM] (inactive) | 
O=C1CN=C(c2cccc(Br)c2)c2oc3ccccc3c2N1 | 6.49 µM (active) |  | 
C/C=C(\C)C(=O)O[C@H]1CC2C(=C1C)[C@H]1OC(=O)[C@](C)(O)[C@]1(O)[C@H](OC(=O)CCC)C[C@@]2(C)OC(C)=O (stereo not given in full) | 0.709 µM (active) |  | 
C[C@@]1(CO)[C@H](O)CC[C@@]2(C)[C@H]1CC[C@H]1C[C@@H]3C[C@@]12CC[C@]3(O)CO | 2.84 µM (active) |  | 
COC1CC(OC2CCC3(C=O)C(CCC4C3CCC3(C)C(C5=CC(=O)OC5)CCC43O)C2)OC(C)C1O (stereo not given) | 0.126 µM (active) |  | 
C=C1[C@@H](C)[C@H]2[C@H](Cc3ccccc3)NC(=O)[C@]23[C@H](OC(C)=O)/C=C/[C@](C)(O)C(=O)[C@@H](C)C/C=C/[C@H]3[C@@H]1O | 0.258 µM (active) |  | 
C[C@H]1O[C@@H](n2cnc3c(N)ncnc32)C[C@@H]1O |  | -5.08% (inactive) | 
N#Cc1cn([C@@H]2O[C@H](CO)[C@H](O)[C@@H]2O)c2ncnc(N)c12 | 0.0073 µM (active) |  | 
C[C@@H]1C[C@@H](O)[C@]2(O)O[C@@H]3C[C@@]4(C=O)C(CC[C@@H]5C4CC[C@]4(C)[C@@](O)(C6=CC(=O)OC6)CC[C@]54O)C[C@H]3OC2O1 (stereo not given in full) | 1.12 µM (active) |  | 
COC(=O)CC1CC2(C(=O)c3c(O)cccc3C2(O)C(=O)OC)C(C)O1 (stereo not given) |  | 2.08% (inactive) | 
CN1C[C@@H]2CN(c3ccc(-c4ccccc4)nn3)C[C@@H]2C1 |  | -34% (inactive) | 

SMILES | Potency | activity change, negative = cell killing | outcome
CC1Oc2cc3c(-c4c(O)cc(O)c5c(O)c6c(cc45)OC(C)C(C)C6=O)c(O)cc(O)c3c(O)c2C(=O)C1C (stereo not given) | 1.16 µM (active) |  | 
NC(=O)c1ncn2c1CN=C(c1ccccc1Br)c1cc(F)ccc1-2 |  | 0.958% (inactive) | 
Cc1sc2c(c1C)C(c1ccc(Cl)cc1)=NC(CC(=O)Nc1ccc(O)cc1)c1nnc(C)n1-2 (stereo not given) | 129 nM (active) and 296 nM (active) |  | 
CO[C@@H]1[C@H](O)[C@@H](O[C@@H]2C[C@H]3CC[C@@H]4C(CC[C@]5(C)[C@@H](C6=CC(=O)OC6)CC[C@]45O)[C@@]3(C)[C@H](O)C2)O[C@H](C)[C@@H]1O (stereo not given in full) | 0.159 µM (active) |  | 
COc1ccc(C(C)(C)C)cc1CN[C@H]1C2CCN(CC2)[C@H]1C(c1ccccc1)c1ccccc1 | 6.49 µM (active) |  | 
COc1cc2c(c(OC)c1OC)-c1ccc(SC)c(=O)cc1[C@@H](NC(C)=O)CC2 | 0.0058 µM (active) |  | 
CC[C@@]1(O)C(=O)OCc2c1cc1n(c2=O)Cc2cc3c(OC)cccc3nc2-1 | 0.0101 µM (active) |  | 
Nc1ncnc2c1ncn2[C@@H]1O[C@@H]2COP(O)(=S)O[C@H]2[C@H]1O (stereo not given in full) |  |  | inactive [at 9.23 µM]
CO[C@H]1C[C@H](O[C@H]2CC[C@@]3(C)C(=CCC4C3CC[C@]3(C)[C@@H](C5=CC(=O)OC5)CC[C@]43O)C2)O[C@@H](C)[C@@H]1O[C@@H]1O[C@H](CO[C@@H]2O[C@H](CO)[C@@H](O)[C@H](O)[C@H]2O)[C@@H](O)[C@H](O)[C@H]1O (stereo not given in full) |  | -4.53% [at 9.23 µM] (inactive) | 
Nc1ccn(CC(CO)OCP(=O)(O)O)c(=O)n1 (stereo not given) |  | -8.17% (inactive) | 
C[C@]12CC[C@H]3[C@@H](CCC4=C/C(=N/OCC(=O)O)CC[C@@]43C)[C@@H]1CC[C@@H]2O |  | 2.72% (inactive) | 
C[C@@H]1O[C@@H](OC2CCC3(C=O)C(CCC4C3CCC3(C)C(C5=CC(=O)OC5)C(O)CC43O)C2)[C@H](O)[C@H](O)[C@H]1O[C@@H]1O[C@H](CO)[C@@H](O)[C@H](O)[C@H]1O (stereo not given in full) | 4.83 µM (active) |  | 
CC1=CC2OC3CC(O)[C@](C)([C@@]2(C)C(O)C1=O)[C@]31CO1 (stereo not given in full) | 4.09 µM (active) |  | 
C#CCO[C@H]1CN2CCC1CC2 |  |  | inactive
CC[C@H]1C[C@@H]2CC[C@@H](O2)[C@@H](C)C(=O)O[C@H](CC)C[C@H]2CC[C@H](O2)[C@H](C)C(=O)O[C@@H](C)C[C@@H]2CC[C@@H](O2)[C@@H](C)C(=O)O[C@H](CC)C[C@H]2CC[C@H](O2)[C@H](C)C(=O)O1 | 0.0136 µM (active) |  | 
CC(=O)O[C@H]1C[C@@H](C)O[C@H]2O[C@@H]3CC4CC[C@@H]5C(CC[C@]6(C)[C@@H](C7=CC(=O)OC7)CC[C@]56O)[C@@]4(C=O)C[C@H]3O[C@]21O (stereo not given in full) | 0.0682 µM (active) |  | 
O=C(NCCN1CCC2(CC1)C(=O)NCN2c1cccc(F)c1)c1ccc2ccccc2c1 | 9.16 µM (active) |  | 
COC1CC(O[C@H]2CC[C@]3(C)C4CC[C@]5(C)[C@@H](C6=CC(=O)OC6)[C@@H](OC(C)=O)C[C@]5(O)C4CC[C@@H]3C2)OC(C)C1O[C@@H]1O[C@H](CO)[C@@H](O)[C@H](O)[C@H]1O (stereo not given in full) | 0.483 µM (active) |  | 
Cc1cccc(NC(=O)c2ccc(C(F)(F)F)cc2C(=O)O)n1 |  | -13.7% (inactive) | 
CC[C@@H](C)[C@H]1C(=O)O[C@H](C(C)C)C(=O)N(C)[C@@H]([C@@H](C)CC)C(=O)O[C@H](C(C)C)C(=O)N(C)[C@@H]([C@H](C)CC)C(=O)O[C@H](C(C)C)C(=O)N1C | 1.71 µM (active) |  | 
